Structures are written as SMILES. Out of some 100,000 compounds screened, about 770 (0.77%) were called active. The list comes from a sample in which actives are over-represented; it also holds similar structures and randomly drawn compounds. A number with no mark means an inactive call. Cut-off read from the data, not from the text of the source: active = inhibition above about 50%; inactive = the rest.

Drawing on PubChem BioAssay AID372 (MTDP, 2006), this text covers inhibition for 63 compounds.

The target of the test is Gag-Pol polyprotein (Human immunodeficiency virus type 1 group M subtype B (isolate HXB2)) (UniProt P04585). The experiment in a line: RNase H inhibition, HIV 1 Gag Pol polyprotein, FRET biochemical assay, screening (AID 372). As to conditions: HIV-1 RT RNase H, FRET RNA/DNA substrate fluorescence; at 10 µM; hits give high values.
As for `O=C1c2ccccc2C(=O)N1CCc1nc2ccccc2c(=O)n1-c1ccc(Br)cn1`, the inhibition is 40%.
Next, `CC(=O)OCCNc1ccc2noc3c2c1C(=O)c1ccccc1-3`: 0%.
Turning to `COc1ccc(C2NC(=S)NC(C)=C2C(=O)Nc2ccc(C)c(Cl)c2)cc1` (stereo not drawn), the inhibition is 10%.
`CC(=O)C1(C)CC(C#N)(C#N)C(C#N)=C1N` (stereo not drawn): the inhibition was 0%.
For `COC(=O)c1c(N)sc(C(=O)Nc2ccc(C)cc2)c1C` the value was 0%.
For `COc1ccc(-n2cccc2/C=C2/SC(=O)N(C)C2=O)cc1` the value was 53% (active); for `O=C(/C=C/c1ccc(-c2ccccc2[N+](=O)[O-])o1)Nc1ccc(-c2nc3ncccc3o2)cc1`, 16%; for `Cc1cc(OS(C)(=O)=O)c2c(-c3ccccc3)cc(=O)oc2c1`, 19%.
Next, `O=C1CSC(c2ccc(Cl)c(Cl)c2)N1CCc1ccccc1` (stereo not drawn): 7%; `COc1ccc(N(CC(=O)Nc2cccc(OC)c2)S(=O)(=O)c2ccc(C)cc2)cc1`: 16%; `O=C1/C(=C/c2cccs2)SC(=S)N1CCCC(=O)N(Cc1ccccc1)c1ccccc1`: 50% (active).
On to `O=C(c1c(F)cccc1F)N1CCN(c2cc(N3CCCC3)c(F)cc2[N+](=O)[O-])CC1`, for which the inhibition was 11%.
Next, `O=C1NC(=O)N(Cc2ccco2)C(=O)/C1=C\c1ccc(-c2ccc(Cl)cc2Cl)o1`: 58% (active); `COc1cc2ccccc2cc1C(=O)Nc1ccc(C)c(NC(=O)c2cc3ccccc3cc2OC)c1`: 28%; `COc1ccc(/C=C/C(=O)N2c3ccc(C)cc3-c3c(ssc3=S)C2(C)C)cc1OC`: 57% (active).
For `COc1cc(/C=C2\SC(=S)NC2=O)cc(Cl)c1OS(=O)(=O)c1ccccc1`, the inhibition is 11%.
For `O=C(/C=C/c1ccccc1)N1CCN(c2ccccc2)CC1` the value was 0%; for `O=C(O)c1cc(Br)ccc1N=Cc1ccc2c(c1)OCO2`, 8%.
As to `COc1ccc(NC(=O)n2nc(C(F)(F)F)nc2N)cc1`, the inhibition is 0%.
Next, `Cc1ccc(NC(=O)CC2SC(=Nc3ccccc3)N(c3ccccc3)C2=O)cc1` (stereo not drawn): 5%; `CCOC(=O)c1ccc2c(c1)C1C=CCC1C(c1ccc(Br)cc1)N2` (stereo not drawn): 31%.
For `CC1=NN(c2cccc(Cl)c2)C(=O)/C1=C/c1ccc(-c2ccccc2[N+](=O)[O-])o1` the value was 1%.
For `O=C1C=CC(=O)N1c1ccc(-c2nc3ccc(N4C(=O)C=CC4=O)cc3[nH]2)cc1`, the inhibition was 14%.
As to `CCN(CC)c1nc2c(s1)C(=O)CC(C)(C)C2`, the inhibition is 0%.
Next, `CCOC(=O)c1c(NC(C)=O)sc2c1CCc1ccccc1-2`: 1%; `CCC(C)c1ccc(NC(=O)Cc2ccc(Cl)cc2)cc1` (stereo not drawn): 10%.
With `Cc1ccc(-c2csc(/C(C#N)=C/Nc3cccc(F)c3)n2)cc1`, the inhibition is 4%.
For `COC(=O)C1=C(C)N(C)C(=O)NC1c1cc2c(cc1[N+](=O)[O-])OCO2` (stereo not drawn) the value was 3%.
Next, `Cn1c(=O)c(Sc2ccccc2)c(Sc2ccccc2)c2ccccc21`: 43%; `CC(NC(=O)CSCc1ccccc1Cl)c1ccccc1` (stereo not drawn): 54% (active); `O=C(CN(c1ccc([N+](=O)[O-])cc1)S(=O)(=O)c1ccccc1)NC1CC2CCC1C2` (stereo not drawn): 13%.
Next, `O=C1NC(=O)N(Cc2ccco2)C(=O)/C1=C\c1cn(Cc2cccc(F)c2)c2ccccc12`: 57% (active).
In the case of `Cc1ccc(C)c(OCCOc2cccc(/C=C3\SC(=S)NC3=O)c2)c1`, the inhibition is 54% (active).
As to `C=CCn1c(=O)c(C(=O)NCCCO)c(O)c2ccccc21`, the inhibition is 11%.
On to `O=C(NC(=S)Nc1ccc(O)c(-c2nc3ccccc3s2)c1)c1ccc(Cl)cc1`, for which the inhibition is 54% (active).
As for `CCOc1ccc(-n2nc3cc(C)c(N)cc3n2)cc1`, the inhibition is 24%.
For `COc1cccc(C(=O)Nc2ccc(-c3cc4ccccc4oc3=O)cc2)c1` the value was 45%; for `COc1ccccc1NC(=O)c1ccc(CN(c2ccccc2)S(C)(=O)=O)cc1`, 0%; for `NC1=NC(=O)/C(=C/c2ccc(OC(=O)c3cccc([N+](=O)[O-])c3)cc2)S1`, 51% (active).
Turning to `O=C(COc1ccccc1Cl)Nc1cccc(S(=O)(=O)c2cccc(NC(=O)COc3ccccc3Cl)c2)c1`, the inhibition is 54% (active).
For `COc1cc(OC)cc(C(=O)Nc2ccc(N3CCN(C(=O)c4ccccc4)CC3)cc2)c1` the value was 31%; for `Cc1nc(/N=C/c2ccc(Br)cc2)sc1C`, 8%.
For `Cc1ccc(NC(=O)C(C)SCc2ccccc2)c(C)c1` (stereo not drawn) the value was 13%.
Next, `O=C(NC(=S)Nc1ccc(O)c(-c2nc3ccccc3s2)c1)c1cccs1`: 19%.
Turning to `O=C(O)CC(C(=O)O)N1C(=O)/C(=C\C(Cl)=C/c2ccc([N+](=O)[O-])cc2)SC1=S` (stereo not drawn), the inhibition is 14%.
On to `COc1ccc(C2CC(=O)C3=C(C2)NC(C)=C(C(=O)OC2CCCC2)C3c2ccc3c(c2)OCO3)cc1` (stereo not drawn), for which the inhibition is 3%.
Take `COc1cc(C=O)ccc1OCCOc1ccc(Cl)cc1`: the inhibition is 7%.
Regarding `Cc1ccccc1-c1nc2cc(NC(=O)c3ccc(-c4ccccc4[N+](=O)[O-])o3)ccc2o1`, the inhibition is 37%.
As to `CCN(CC)c1ccc(/C=C2/C(=O)NC(=O)N(Cc3ccco3)C2=O)c(OC)c1`, the inhibition was 45%.
For the compound `Cc1cc(OC(C)C)c2c(-c3ccccc3)cc(=O)oc2c1`, the inhibition is 50% (active).
On to `CCOc1ccc(N2C(=O)/C(=C/c3ccc(-c4ccccc4C(=O)O)o3)C(=O)NC2=S)cc1`, for which the inhibition is 15%.
Turning to `C=CCOc1ccc(C=O)cc1I`, the inhibition was 25%.
For `CCCOc1ccccc1/C=C1/SC(N2CCN(c3ccc(Cl)cc3)CC2)=NC1=O` the value was 12%.
Consider `Oc1ccc(Br)cc1-c1nc(-c2ccccc2)c(-c2cccs2)[nH]1`, for which the inhibition is 9%.
For `CCCOC(=O)c1ccc(NC(=S)NC(=O)c2ccc(OCCC)cc2)cc1` the value was 20%; for `CCCCOC(C)n1cc(Cl)c(=O)[nH]c1=O` (stereo not drawn), 3%; for `Oc1c(Br)cc(/C=N/Nc2nc(N3CCCCC3)nc(N3CCCCC3)n2)c(O)c1Br`, 29%.
Next, `Cc1cccnc1NC(=O)Nc1cccc(F)c1`: 7%.
For `Oc1ccc(Br)cc1/C=N/c1c(-c2ccco2)nc2ccccn12` the value was 15%; for `CCOC(=O)C(=Cc1cc(OC)c(O)c([N+](=O)[O-])c1)C(=O)OCC`, 5%; for `Cc1ccc(C(=O)Nc2ccc3oc(-c4ccc(F)cc4Cl)nc3c2)cc1[N+](=O)[O-]`, 0%.
In the case of `Cc1cccc(C)c1NC(=O)c1ccc(N(Cc2ccc(Cl)cc2)S(C)(=O)=O)cc1`, the inhibition was 15%.
For `CCOc1ccc(/C=N/N2CCN(Cc3cccc4ccccc34)CC2)cc1OC` the value was 13%.

One may read the inhibition as the percentage by which the read-out fell short of the control.
